PubChem BioAssay (EPA / NIEHS)
Results filed as inconclusive are left out. More than one record can exist for a structure, and the calls need not agree. Calls of active or inactive are those of the source. The calls were made as follows, unless noted: active = hit-call score of the fitted dose curve at least 0.9, where 1 is the maximum; inactive = score below 0.9.

How the values were obtained:
[1] = CCTE_Shafer_MEA_dev_firing_rate_mean: CCTE's Neural Network Formation Assay for Mean Firing Rate, Shafer Lab (AID 2284031);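 as to AC50: curve fitted for loss of firing so AC50 reflects decreased mean firing rate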
Method in brief: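 Spike frequency (spikes/recording length, averaged over active electrodes) was recorded on days 5, 7, 9 and 12 and collapsed to AUC; rat cortical cultures received compound continuously over 12 days of network development.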

[2] = CCTE_Shafer_MEA_dev_per_burst_spike_percent: CCTE's Neural Network Formation Assay for Percent of Spikes in a Burst, Shafer Lab (AID 2284032);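 as to AC50: fitted as a decrease in burst spike percentage below DMSO baseline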
Method in brief: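 Value is trapezoidal AUC over recordings on days 5, 7, 9 and 12 of the well-mean fraction of spikes falling in single-electrode bursts; rat cortical cultures exposed continuously from plating, treatment renewed DIV 5 and 9, fitted downward against DMSO.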

[3] = CCTE_Shafer_MEA_dev_burst_rate: CCTE's Neural Network Formation Assay for Burst Rate, Shafer Lab (AID 2284042);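 as to AC50: potency for loss of burst rate below DMSO control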
Method in brief: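 Cells plated, treated day 0; recorded DIV 5, 7, 9, 12; fed and re-treated DIV 5, 9. Endpoint: bursts per recording time, active-electrode well mean, trapezoidal AUC, fitted in decreasing direction against DMSO baseline.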

[4] = CCTE_Shafer_MEA_dev_active_electrodes_number: CCTE's Neural Network Formation Assay for Number of Active Electrodes, Shafer Lab (AID 2284040; active = hit-call score of the fitted dose curve at least 0.9, where 1 is the maximum;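 as to AC50: potency for loss of active electrodes versus DMSO so lower counts are hits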)
Method in brief: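 Counts electrodes per well firing at least 5 spikes/min, recorded on days 5, 7, 9 and 12 in rat cortical cultures dosed continuously from plating (treatment refreshed DIV 5, 9). Value is the area under the curve over recordings, fitted downward relative to DMSO.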

[5] = target: Estrogen receptor (Homo sapiens) (UniProt P03372); experiment: CCTE_Deisenroth_AIME_96WELL_LUC_Active: CCTE's 96-well Estrogen Receptor Transactivation Assay with AIME metabolic competence (ERTA luciferase; metabolism positive), Deisenroth Lab (AID 2284023; active = hit-call score of the fitted dose curve at least 0.9, where 1 is the maximum)
Method in brief: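 Metabolism-positive mode: induced rat hepatic S9 in alginate microspheres conditions test solutions (0.002 - 200 uM, 10 points) for 2 hours. VM7Luc4E2 ER luciferase reporter cells then exposed 24 h; positive-direction fit against 17beta-estradiol, n=4 typical.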

[6] = target: Estrogen receptor (Homo sapiens) (UniProt P03372); experiment: CCTE_Deisenroth_AIME_96WELL_LUC_Inactive: CCTE's 96-well Estrogen Receptor Transactivation Assay without AIME metabolic competence (ERTA luciferase; metabolism negative), Deisenroth Lab (AID 2284025; active = hit-call score of the fitted dose curve at least 0.9, where 1 is the maximum)
Method in brief: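 Metabolism-negative arm: chemicals (0.002–200 uM, 10 points) incubated 2 h with alginate-water microspheres, then medium moved onto VM7Luc4E2 cells for 24 h luciferase read-out. Positive direction vs 17beta-estradiol; n≥4 experiments.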

[7] = CCTE_Shafer_MEA_acute_burst_percentage_mean: CCTE's Neural Acute Assay for Percentage of Spikes in a Burst, Shafer Lab (AID 2284017)
Method in brief: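 Rat cortical cultures, DIV 13/15, 37 C. Spikes detected at 8x rms noise (300-5000 Hz band-pass). Burst spikes/total spikes averaged across electrodes per well; % change post- vs pre-treatment (40 min each), loss-of-signal fit vs DMSO.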

[8] = CCTE_Shafer_MEA_acute_burst_percentage_std: CCTE's Neural Acute Assay for Standard Deviation of Burst Percentage, Shafer Lab (AID 2284018);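 also: fitted in the negative direction so actives lower burst percentage SD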
Method in brief: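 Value is percent change from baseline in the across-electrode SD of spikes-in-bursts percentage, wells with >/= 10 active electrodes. Acute 40-min exposure to 0.03-40 uM on DIV 13 or 15 rat cortical cultures, recorded at 37 C after 40-min baseline.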

[9] = CCTE_Shafer_MEA_acute_per_network_burst_spike_number_mean: CCTE's Neural Acute Assay for Average Number of Spikes in a Network Burst, Shafer Lab (AID 2284019)
Method in brief: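 Percent change from baseline in mean spikes per network burst, spikes detected at 8x rms noise. Each compound at 0.03-40 uM in at least three wells of rat cortical cultures, recorded 40 min before and 40 min during exposure.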

[10] = CCTE_Shafer_MEA_acute_per_network_burst_spike_number_std: CCTE's Neural Acute Assay for Standard Deviation of Number of Spikes in a Network Burst, Shafer Lab (AID 2284020);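 also: fitted for decrease in spike-number SD versus DMSO so actives lower it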
Method in brief: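 Endpoint: percent change from 40 min baseline in standard deviation of spikes per network burst, after 40 min compound exposure (0.03-40 uM, 37 C). Cortical rat neurons on MEA at DIV 13 or 15; spikes detected at 8x rms noise, 300-5000 Hz band-pass.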

[11] = CCTE_Shafer_MEA_acute_per_network_burst_electrodes_number_mean: CCTE's Neural Acute Assay for Mean Number of Electrodes in a Network Burst, Shafer Lab (AID 2284021);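 also: curves fitted for decreases only so hits reduce electrodes per burst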
Method in brief: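 Percent change from baseline was computed as mean electrode count per network burst, comparing 40 min recordings before and during compound (0.03-40 uM) exposure. Cultures were rat cortical neurons at DIV 13 or 15, recorded on MEAs at 37 C with an adaptive 8x rms threshold.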

[12] = CCTE_Shafer_MEA_acute_network_burst_percentage: CCTE's Neural Acute Assay for Percentage of Network Bursts, Shafer Lab (AID 2284022);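 also: curves fitted for loss so actives lower network burst percentage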
Method in brief: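 Network burst percentage (spikes in network bursts divided by total spikes) recorded at 37 C over 40 min baseline and 40 min after compound, 0.03-40 uM, in rat cortical cultures at DIV 13 or 15. Analysed as percent change from baseline versus DMSO.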

[13] = CCTE_Shafer_MEA_acute_cross_correlation_area: CCTE's Neural Acute Assay for Area of Cross Correlation, Shafer Lab (AID 2284024);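 also: area under pooled inter-electrode spike cross-correlation near zero lag as percent change from own baseline; curves fitted for loss of cross-correlation area so actives lower synchrony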
Method in brief: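 Percent change in well-wide cross-correlation area (window around zero lag) between 40 min baseline and 40 min post-compound recordings, 37 C; rat cortical cultures on MEA at DIV 13 or 15, dosed 0.03-40 uM, wells needing >/= 10 active electrodes.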

[14] = CCTE_Shafer_MEA_acute_cross_correlation_HWHM: CCTE's Neural Acute Assay for Cross Correlation at Half Width at Half Maximum, Shafer Lab (AID 2284026);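 also: spontaneous network firing of rat primary cortical neurons on multiwell microelectrode arrays; percent change per well from pre-dose baseline in spike cross-correlogram half width; hits are a decrease in cross-correlogram half width relative to DMSO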
Method in brief: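 Per-well percent change in cross-correlogram half width at half maximum, derived from 40-min recordings before and after compound (0.03-40 uM) at 37 C. Cultures were rat cortical neurons, DIV 13 or 15, with adaptive spike detection at 8x rms.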

[15] = CCTE_Shafer_MEA_acute_synchrony_index: CCTE's Neural Acute Assay for Synchrony, Shafer Lab (AID 2284027);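 also: network synchrony index of spontaneous spiking in primary rat cortical neurons on MEAs; fitted for loss of signal so actives lower synchrony relative to DMSO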
Method in brief: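 The synchrony index is taken as percent change per well between a 40 min baseline and a 40 min recording with compound (0.03–40 uM), at 37C. Rat cortical cultures on multiwell MEAs at DIV 13 or 15, spike threshold 8× rms noise.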

[16] = CCTE_Deisenroth_AIME_384WELL_CTox_Active: Cytotoxicity Assessment (CTOX) in CCTE's 384-well Estrogen Receptor Transactivation Assay with AIME metabolic competence (metabolism positive), Deisenroth Lab (AID 2284037; active = hit-call score of the fitted dose curve at least 0.9, where 1 is the maximum;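 also: chemicals first conditioned 2 h by alginate-bound induced rat liver S9 before cells; activity means signal loss indicating cell death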)
Method in brief: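 Cytotoxicity in VM7Luc4E2 breast cells, 24 hour, measured as protease-substrate fluorescence loss, after 2-hour metabolic conditioning with induced rat hepatic S9 in alginate microspheres. Concentrations 0.002 - 200 uM, 10 points, bidirectional fitting.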

[17] = CCTE_Deisenroth_AIME_384WELL_CTox_Inactive: Cytotoxicity Assessment (CTOX) in CCTE's 384-well Estrogen Receptor Transactivation Assay without AIME metabolic competence (metabolism negative), Deisenroth Lab (AID 2284039; active = hit-call score of the fitted dose curve at least 0.9, where 1 is the maximum;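 also: cell viability via live-cell protease substrate cleaved to fluorescent probe; cells exposed 24 h to medium preincubated 2 h with alginate-water beads without S9; loss of fluorescence signal means loss of viability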)
Method in brief: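 Metabolism-negative arm: chemicals (10-point, 0.002 - 200 uM) preincubated 2 h with alginate-water lids, medium moved onto VM7Luc4E2 cells for 24 h. Fluorescent live-cell protease readout; bidirectional curve fit.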

[18] = target: Estrogen receptor (Homo sapiens) (UniProt P03372); experiment: CCTE_Deisenroth_AIME_384WELL_LUC_Shift: CCTE's 384-well Estrogen Receptor Transactivation Assay with AIME metabolic competence data shift (ERTA luciferase; difference in metabolism positive and negative), Deisenroth Lab (AID 2284041);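 also: shift is response with S9 minus without S9 so positive means metabolism raised ER signal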
Method in brief: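 Test chemicals (0.002–200 uM, 10-point) were pre-incubated 2 h with alginate microspheres containing phenobarbital/beta-naphthoflavone-induced male Sprague Dawley rat liver S9 or water, then medium was transferred to VM7Luc4E2 cells for 24 h luciferase readout; shift = S9-positive minus S9-negative normalized response.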

[19] = target: Estrogen receptor (Homo sapiens) (UniProt P03372); experiment: CCTE_Deisenroth_AIME_384WELL_LUC_Active: CCTE's 384-well Estrogen Receptor Transactivation Assay with AIME metabolic competence (ERTA luciferase; metabolism positive), Deisenroth Lab (AID 2284030; active = hit-call score of the fitted dose curve at least 0.9, where 1 is the maximum)
Method in brief: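 VM7Luc4E2 breast cells were given, for 24 hours, medium pre-incubated for 2 hours with parent chemical (0.002-200 uM, 10 concentrations) and alginate-encapsulated phenobarbital/beta-naphthoflavone-induced rat hepatic S9. Luciferase gain of signal was fitted against 17beta-estradiol; n=4 or more.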

[20] = target: Estrogen receptor (Homo sapiens) (UniProt P03372); experiment: CCTE_Deisenroth_AIME_384WELL_LUC_Inactive: CCTE's 384-well Estrogen Receptor Transactivation Assay without AIME metabolic competence (ERTA luciferase; metabolism negative), Deisenroth Lab (AID 2284038; active = hit-call score of the fitted dose curve at least 0.9, where 1 is the maximum;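 also: VM7Luc4E2 breast cells given medium preincubated 2 h with S9-free microspheres; hits raise estrogen receptor luciferase signal so potencies reflect agonists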)
Method in brief: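 VM7Luc4E2 ER transactivation, luciferase bioluminescence after 24 h, using medium pre-incubated 2 h with S9-free alginate microspheres. Concentrations 0.002–200 uM; gain of signal fitted relative to 17beta-estradiol.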

Measured: AC50

Sequence of Estrogen receptor (Homo sapiens) (P03372 whole entry, looked up): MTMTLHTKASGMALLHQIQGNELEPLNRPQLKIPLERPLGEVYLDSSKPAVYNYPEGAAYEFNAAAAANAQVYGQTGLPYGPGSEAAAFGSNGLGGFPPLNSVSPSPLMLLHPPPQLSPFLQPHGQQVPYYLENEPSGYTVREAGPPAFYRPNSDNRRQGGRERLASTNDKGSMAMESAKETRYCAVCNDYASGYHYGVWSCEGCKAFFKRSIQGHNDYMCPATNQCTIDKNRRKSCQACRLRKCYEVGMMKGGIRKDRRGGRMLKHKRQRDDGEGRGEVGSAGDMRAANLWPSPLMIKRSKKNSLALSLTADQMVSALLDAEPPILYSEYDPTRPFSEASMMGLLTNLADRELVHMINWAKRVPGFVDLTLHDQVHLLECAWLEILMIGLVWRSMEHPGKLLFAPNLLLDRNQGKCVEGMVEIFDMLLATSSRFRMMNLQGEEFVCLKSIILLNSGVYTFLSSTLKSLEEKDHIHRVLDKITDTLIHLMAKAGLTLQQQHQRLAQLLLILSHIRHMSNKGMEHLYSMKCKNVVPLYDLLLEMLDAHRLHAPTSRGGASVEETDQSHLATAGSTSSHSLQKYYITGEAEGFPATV

O=C(O)C(F)(F)C(F)(F)C(F)(F)C(F)(F)C(F)(F)C(F)(F)C(F)(F)C(F)(F)C(F)(F)C(F)F
inactive: [1] | [2] | [3]

O=C(O)C(F)(F)C(F)(F)C(F)F
inactive: [1] | [2] | [4] | [3]

C#C[C@]1(O)CC[C@H]2[C@@H]3CCc4cc(OC)ccc4[C@H]3CC[C@@]21C
active: [5] 0.1 nM | [6] 0.372 nM

O=C(O)C(F)(F)C(F)(F)C(F)(F)F
inactive: [1] | [2] | [4] | [3]

CCCCCCOC(=O)c1ccccc1O
inactive: [7] | [8] | [9] | [10] | [11] | [12] | [13] | [14] | [15]

OCCCC(F)(F)C(F)(F)C(F)(F)F
inactive: [1] | [2] | [4] | [3]

CC(CCl)OP(=O)(OC(C)CCl)OC(C)CCl (configuration not stated)
active: [4] 50 µM
inactive: [1] | [2] | [4] | [3]

OC[C@@H](O)[C@@H](O)[C@H](O)[C@@H](O)CO
inactive: [1] | [2] | [4] | [3]

FC(F)(F)C(F)(F)C(F)(F)C(F)(F)C(F)(F)C(F)(F)CC1CO1 (configuration not stated)
inactive: [1] | [2] | [3]

CCN(Cc1cccc(S(=O)(=O)O)c1)c1ccc(C(=C2C=CC(=[N+](CC)Cc3cccc(S(=O)(=O)O)c3)C=C2)c2ccc(O)cc2S(=O)(=O)[O-])cc1
active: [16] 124 µM | [17] 100 µM
inactive: [18]

O=S(=O)(OCCOC(F)(F)F)C(F)(F)F
inactive: [1] | [2] | [4] | [3]

FC(F)(F)C(F)(F)C(F)(F)C(F)(F)C(F)(F)CCI
active: [2] 22.2 µM | [4] 15 µM
inactive: [1] | [3]

C(=C(c1ccccc1)c1ccccc1)c1ccccc1
inactive: [17]
active: [19] 4.42 µM | [20] 9.48 µM | [18] 869 nM

OCC(F)(F)C(F)(F)C(F)(F)C(F)(F)C(F)(F)C(F)F
inactive: [1] | [2] | [4] | [3]

CC(C)(C)C(=O)CC(=O)C(F)(F)C(F)(F)C(F)(F)F
active: [2] 23.5 µM | [4] 25.2 µM
inactive: [1] | [3]

Cc1ccc(S(=O)(=O)OCC(F)(F)C(F)(F)C(F)(F)C(F)(F)C(F)(F)C(F)F)cc1
inactive: [1] | [2] | [3]

OCC(F)(F)C(F)(F)C(F)(F)F
inactive: [1] | [2] | [4] | [3]

O=C(O)C(F)(F)C(F)(F)C(F)(F)C(F)(F)C(F)(F)C(F)(F)C(F)(F)C(F)(F)Cl
inactive: [1] | [2] | [4] | [3]

CCCCCCC(C)OC(=O)CCCCC(=O)OC(C)CCCCCC (configuration not stated)
inactive: [19] | [20] | [17] | [18]

NC(=O)C(F)(F)C(F)(F)C(F)(F)C(F)(F)F
inactive: [1] | [2] | [3]

N=C(N)C(F)(F)C(F)(F)C(F)(F)C(F)(F)C(F)(F)C(F)(F)C(F)(F)F
inactive: [1] | [2] | [4] | [3]

COC(=O)CCC(F)(F)C(F)(F)C(F)(F)C(F)(F)F
inactive: [1] | [2] | [3]

C=CC(=O)OCC(F)(F)C(F)(F)C(F)(F)C(F)(F)COC(=O)C=C
active: [1] 4.34 µM | [2] 4.76 µM | [4] 4.2 µM | [3] 4.18 µM

O=P(O)(O)OCCC(F)(F)C(F)(F)C(F)(F)C(F)(F)C(F)(F)C(F)(F)F
inactive: [1] | [2] | [4] | [3]

FC(F)(F)C(F)(F)CNCC(F)(F)C(F)(F)F
inactive: [1] | [2] | [4] | [3]

OCC(F)(F)C(F)(F)C(F)(F)C(F)F
inactive: [1] | [2] | [4] | [3]

CCCCC(CC)COP(=O)(O)OCC(CC)CCCC (configuration not stated)
inactive: [7] | [8] | [9] | [10] | [11] | [12] | [14] | [15]
active: [13] 8.23 nM

O=C(O)C=C(C(F)(F)F)C(F)(F)F
inactive: [1] | [2] | [4] | [3]

CC/C=C\CCOC(C)=O
inactive: [19] | [16] | [17] | [18]

O=S(=O)(OCC(F)F)C(F)(F)F
inactive: [1] | [2] | [4] | [3]

CNC(=S)NC
inactive: [19] | [20] | [17] | [18]
